# Assay outcomes from PubChem.
# POLK inh – qHTS for Inhibitors of Polymerase Kappa | DNA polymerase kappa (Homo sapiens), Q9UBT6 | purified Pol kappa, fluorescent DNA synthesis assay, 10 min | Potency, µM (highest dose often 107 µM), without a hit: at the highest dose activity, negative = inhibition, hits mostly inhibitors | 400,000 compounds, 0.53% hits | AID 588579, 2011; also: % is scaled to controls: 0 for no effect and ±100 for the full control effect
#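 Enzyme at 10 nM met test compounds for 15 min at room temperature. Substrate addition (50 nM final) began the reaction, which was monitored by fluorescence at 0 and 10 min.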
# Pol beta inh – qHTS Assay for Inhibitors of DNA Polymerase Beta. Potency, µM (highest dose often 114 µM), for inactives: top-dose activity change, negative = inhibition, hits mostly inhibitors. 340,000 compounds, 1.3% hits. P06746. AID 485314, 2010. Pol beta primer extension/strand displacement, fluorescence kinetic; also: % is scaled to controls: 0 for no effect and ±100 for the full control effect
#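 Preincubation: enzyme (10 nM) with compound, 15 min, RT. Reaction: substrate added to 50 nM final. Reads: 0 and 10 min. Analysis: normalized, Hill fit.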
# TDP1 inh – qHTS Assay for Inhibitors of Tyrosyl-DNA Phosphodiesterase (TDP1); recombinant TDP1, AlphaScreen DNA substrate cleavage; 350,000 compounds, 0.28% hits; Potency, µM (doses to about 130 µM), for inactives: top-dose activity change, negative = inhibition, actives largely listed as inhibitors; Tyrosyl-DNA phosphodiesterase 1 (Homo sapiens), Q9NUW8; also: % is scaled to controls: 0 for no effect and ±100 for the full control effect; nearly all actives have a fitted effect of over 40% in size
# Target sequence (Q9NUW8 whole entry, looked up): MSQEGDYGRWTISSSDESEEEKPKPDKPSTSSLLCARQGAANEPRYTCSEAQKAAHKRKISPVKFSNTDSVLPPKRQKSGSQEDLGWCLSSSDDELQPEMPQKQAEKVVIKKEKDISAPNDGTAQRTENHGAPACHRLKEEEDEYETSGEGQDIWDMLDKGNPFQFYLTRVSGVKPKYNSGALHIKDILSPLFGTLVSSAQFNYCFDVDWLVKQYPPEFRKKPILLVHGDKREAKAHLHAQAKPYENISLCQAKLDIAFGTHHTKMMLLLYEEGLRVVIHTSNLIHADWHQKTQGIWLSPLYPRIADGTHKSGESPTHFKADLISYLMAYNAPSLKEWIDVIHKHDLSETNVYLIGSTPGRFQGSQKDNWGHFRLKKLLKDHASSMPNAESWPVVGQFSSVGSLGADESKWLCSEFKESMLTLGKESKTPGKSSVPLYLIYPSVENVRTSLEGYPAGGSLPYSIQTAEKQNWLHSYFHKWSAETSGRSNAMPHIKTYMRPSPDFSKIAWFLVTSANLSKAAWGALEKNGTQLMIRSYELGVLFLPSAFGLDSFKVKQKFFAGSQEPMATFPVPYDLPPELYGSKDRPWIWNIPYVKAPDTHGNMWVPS
#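 E. coli-derived human Tdp1, 1 nM final. Cpd preinc 15 min RT; substrate 15 nM final, 5 min RT; AS bead mix 10 ug/ml final, 10 min RT. Signal loss = tyrosine-FITC cleavage. No-enzyme wells = max signal.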
# POLH inh – qHTS for Inhibitors of Polymerase Eta; recombinant Pol eta, fluorescent DNA replication assay; 390,000 compounds, 1.2% hits; Potency, µM (doses to about 114 µM), inactives show at the highest dose activity change, negative = inhibition, most hits filed as inhibitors; AID 588591, 2011; DNA polymerase eta (Homo sapiens), Q9Y253; also: % is scaled to controls: 0 for no effect and ±100 for the full control effect
#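 Pol eta (10 nM) was preincubated with compounds for 15 min at room temperature, after which fluorescent replication substrate (50 nM final) was added to start the reaction. Fluorescence was read kinetically at 0 and 10 min.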
# POLI inh – qHTS for Inhibitors of Polymerase Iota; DNA polymerase iota (Homo sapiens), Q9UNA4; Pol iota fluorescent replication assay, 10 min; Potency, µM (titrated, usually from 115 µM), for inactives: at the top dose activity, negative = inhibition, hits mostly inhibitors; 390,000 compounds, 1% hits; AID 588590, 2011
#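 Pol iota at 10 nM preincubated 15 min with compounds at room temperature; reaction started with fluorescent substrate, 50 nM final. Fluorescence read kinetically at 0 and 10 min; buffer-only wells as negative control.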
# FEN1 inh – qHTS Assay for the Inhibitors of Human Flap endonuclease 1 (FEN1); Recombinant FEN1 flap cleavage, fluorescence, 15 min; P39748; AID 588795, 2011; 390,000 compounds, 0.35% hits; Potency, µM (top dose mostly 114 µM), without a hit: top-dose activity change, negative = inhibition, actives largely listed as inhibitors; also: % is scaled to controls: 0 for no effect and ±100 for the full control effect; nearly all actives have a fitted effect of over 65% in size
#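 Reaction started by adding substrate (50 nM final) to 10 nM enzyme after 15 min room-temperature compound preincubation. Reads at 0 and 15 min, with data normalized and fitted to a four-parameter Hill equation.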
# Numbers without * were called inactive; ? = inconclusive; nt = no result shown; [ ] = remark or other dose. In the library only some 2.4% were active in any assay of this set; here they are far more common. Calls follow the shape of the dose curve; as a rule, active = well fitted curve in the direction sought with a large enough effect; inconclusive = small, poorly fitted or top-dose-only effect, or another doubt; inactive = no such curve, though single readings can be large; an effect the other way counts as inactive or inconclusive. Potency is read from the fitted curve at half-maximal effect.
SMILES,POLK inh,Pol beta inh,TDP1 inh,POLH inh,POLI inh,FEN1 inh
Cc1cc2c(c(=O)o1)C1O[C@](c3ccsc3)(Cc3ccccc31)O2,nt,1%[22.9 µM],nt,nt,nt,nt
Nc1ccc(N2CCCCC2)cc1N1CCCCC1,-18%,21%,10%,-12%,8%,2%
CC(C)CN1C(=O)c2ccc(C(=O)Nc3ccc(O)cc3C(=O)O)cc2C1=O,-6%,16%,nt,-8%,112%,-7%
COc1ccc(CC(=O)N2CCc3cc(OC)c(OC)cc3C2COc2ccc(F)cc2)cc1 (configuration not stated),-8%[60.1 µM],-5%,10%,-14%,5%,-3%
Cn1c(=O)c(-c2ccc(F)cc2)nc2cncnc21,-7%[60.1 µM],nt,nt,nt,nt,nt
CCNc1ccc(S(=O)(=O)N(C)C)cc1NCC(=O)Nc1ccccc1F,-3%,48%,7%,-16%,53%,-4%
CCc1ccc(NC(=O)CSc2nc3n[nH]c(C)c3c(=N)n2-c2ccccc2C)cc1,-16%[60.1 µM],6%,-7%,16%,89µM*,-4%
COc1cc2nc3occc3c(OC)c2cc1OC,1%,19%,0%,-15%,22%,-8%
c1ccc2c(c1)SCc1c-2[nH]c2ccccc12,5%[60.1 µM],nt,19%,nt,nt,nt
Cc1nc([N+](=O)[O-])cn1CC(=O)c1ccc2c(c1)OCCCO2,-2%,nt,nt,nt,13%,16%
COc1cc(OC)c2c(O)c3c(c(-c4c5c(c(O)c6c(OC)cc(OC)cc46)CO[C@@H](C)[C@H]5O)c2c1)[C@H](O)[C@H](C)OC3,40µM*,35µM*,4%,20µM*,?,?
NC(=O)c1cc[n+](CC2=C(C(=O)O)N3C(=O)[C@@H](NC(=O)[C@@H](c4ccccc4)S(=O)(=O)[O-])[C@H]3SC2)cc1,27µM*,10µM*,11µM*,3.2µM*,14µM*,40µM*
COc1cc(O)c2c(=O)cc(-c3ccc(OC)c(-c4c(O)cc(O)c5c(=O)cc(-c6ccc(O)cc6)oc45)c3)oc2c1,?,nt,11%[56.1 µM],nt,nt,nt
O=C(O)COc1ccc(/C=C/C(=O)c2ccc3ccccc3c2)cc1,-13%,-11%,5%[0.0935 µM],25µM*,18µM*,-8%
Fc1cccc2sc(Nc3nc4cc5c(cc4s3)OCO5)nc12,-2%,14%,8%,-12%,-11%,-3%
O=C(COc1ccc2ccccc2c1)Nc1ccc(Cc2ccncc2)cc1,-17%,?,-14%,?,25µM*,1%
COc1cc(OC)c(/C=C/c2nc3ccccc3o2)c(OC)c1,-2%,nt,nt,nt,8%,-22%
O=C(OCC#CCSc1nnc(-c2cccc3ccccc23)o1)c1ccccc1F,nt,nt,-11%,nt,nt,nt
N=C(N)c1ccc(N=Nc2c(O)ccc3c2[nH]c2ccccc23)cc1,79µM*,nt,nt,40µM*,-10%,28µM*
Cc1ccc(O)c(C2=Nc3ccccc3N=C(c3cccc(F)c3)C2)c1,-40%,30%,-1%[12.3 µM],nt,89µM*,?
O=C(Nc1nc(-c2ccncc2)cs1)c1ccco1,-13%,40µM*,6%,?,?,3%
O=C(CSc1nc2cc([N+](=O)[O-])ccc2n1-c1ccccc1)NCc1ccc2c(c1)OCO2,-18%,10µM*,-1%,-14%,?,3%
COc1ccccc1-c1nnc2sc(COc3ccc(Cl)cc3Cl)nn12,-25%,56µM*,4%,-10%,-15%,-24%
